Assay outcomes as filed in PubChem.
AmpC no deterg – qHTS Inhibitors of AmpC Beta-Lactamase (assay without detergent); AmpC nitrocefin hydrolysis, absorbance 480 nm, 0.0001% Triton; Potency, µM (titrated, usually from 57.1 µM), actives largely listed as inhibitors; 330,000 tested, 0.52% active; P00811; also: nearly all actives have a fitted effect of over 20% in size
Target sequence (P00811 whole entry, looked up): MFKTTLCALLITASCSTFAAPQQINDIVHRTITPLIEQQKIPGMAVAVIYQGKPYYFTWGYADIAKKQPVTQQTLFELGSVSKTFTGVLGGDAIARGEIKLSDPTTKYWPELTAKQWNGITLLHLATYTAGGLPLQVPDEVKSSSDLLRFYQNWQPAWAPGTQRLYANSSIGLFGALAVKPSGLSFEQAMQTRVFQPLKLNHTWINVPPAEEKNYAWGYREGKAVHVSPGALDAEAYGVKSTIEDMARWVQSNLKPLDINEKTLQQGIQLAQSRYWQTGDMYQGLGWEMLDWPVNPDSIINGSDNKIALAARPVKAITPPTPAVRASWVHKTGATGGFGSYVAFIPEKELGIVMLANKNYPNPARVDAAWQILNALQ
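AmpC (5.3 nM in the dispensed reagent) in 20 mM phosphate pH 7.0 with 0.01% (detergent screen) or 0.0001% Triton X-100 was preincubated with compounds for 15 min at room temperature. Nitrocefin was then added from an 800 uM solution, and hydrolysis was followed at 480 nm.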
Sm TGR inh – qHTS Assay for the Inhibitors of Schistosoma Mansoni Peroxiredoxins; purified TGR, DTNB reduction, TNB absorbance 405 nm; 360,000 tested, 3% active; Potency, µM (doses to about 114 µM), actives largely listed as inhibitors; Schistosoma mansoni thioredoxin glutathione reductase (TGR), Q962Y6; also: nearly all actives have a fitted effect of over 60% in size
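TGR 20 nM + NADPH 100 uM (dispensed conc.), cpd preinc 15 min RT; start with NADPH (500 uM addition) then DTNB (15 mM addition). Kinetic TNB absorbance, 405 nm filter. Four-parameter Hill fit across titration.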
AmpC detergent – qHTS Inhibitors of AmpC Beta-Lactamase (assay with detergent) | AmpC hydrolysis of nitrocefin, absorbance 480 nm, 0.01% Triton | AID 485294, 2010 | P00811 | 370,000 tested, 0.041% active | Potency, µM (highest dose often 114 µM), actives largely listed as inhibitors; also: nearly all actives have a fitted effect of over 25% in size
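AmpC (5.3 nM in the dispensed reagent) in 20 mM phosphate pH 7.0 with 0.01% (detergent screen) or 0.0001% Triton X-100 was preincubated with compounds for 15 min at room temperature. Nitrocefin was then added from an 800 uM solution, and hydrolysis was followed at 480 nm.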
Numbers stand for hits; ! = not confirmed by another sample. Only some compounds are listed: those with a hit (about 3.3% of all), similar ones and a draw of the others. Calls follow the shape of the dose curve; as a rule, active = well fitted curve in the direction sought with a large enough effect; inconclusive = small, poorly fitted or top-dose-only effect, or another doubt; inactive = no such curve, though single readings can be large; an effect the other way counts as inactive or inconclusive.

For CCC1S/C(=N/N=C/c2ccco2)N(Cc2ccc(F)cc2)C1=O (configuration not stated) the results were AmpC no deterg inactive, Sm TGR inh inconclusive and AmpC detergent inactive.
`CCNCc1ccccc1OCc1ccccc1` gave AmpC no deterg inactive, Sm TGR inh inactive and AmpC detergent inactive.
For CCN(c1ccccc1)S(=O)(=O)c1ccc(Cl)c(NC(=O)Nc2ccc(Cl)cc2C#N)c1 the results were AmpC no deterg inactive, Sm TGR inh inactive and AmpC detergent inactive.
CCOC(=O)c1ccccc1NC(=O)CSc1nccn1Cc1ccco1 was read as Sm TGR inh inconclusive and AmpC detergent inactive.
`COC(=O)C1=C(C)N(Cc2ccco2)C(=O)C1` gave AmpC no deterg inactive, Sm TGR inh 17.8µM and AmpC detergent inactive.
`O=c1sc2ccccc2c(N2CCCCC2)c1[N+](=O)[O-]` gave AmpC no deterg inactive, Sm TGR inh inactive and AmpC detergent inconclusive.
CCCOc1ccc(C(=O)CCNc2cccc(Cl)c2)cc1 was read as AmpC no deterg inactive, Sm TGR inh inconclusive and AmpC detergent inactive.
Screening O=C(NNC(=O)c1cc2ccccc2cc1O)Nc1ccc(Br)cc1 returned AmpC no deterg inconclusive, Sm TGR inh inactive and AmpC detergent inconclusive.
`CC(NC(=O)CSc1nc(-c2cccc(Cl)c2)nc2cc(=O)[nH]n12)c1nc2ccccc2n1C` (configuration not stated) gave Sm TGR inh inactive and AmpC detergent inactive.
`COc1ccccc1CNC(=O)CCCN1C(=O)CSc2c1c(C)nn2-c1ccccc1` gave Sm TGR inh inactive and AmpC detergent inactive.
Screening Cc1ccc(C)c(N2CCN(C(=O)CN3C(=O)COc4ccc(S(=O)(=O)N5CCOCC5)cc43)CC2)c1 returned Sm TGR inh inactive and AmpC detergent inactive.
`O=C(Nc1ccc2oc(-c3cccnc3)nc2c1)c1ccc(-c2ccc(OC(F)(F)F)cc2)o1` gave Sm TGR inh 8.9µM and AmpC detergent inactive.
`CCCCN1C(=O)NC(=O)/C(=C/c2cnc(SC)nc2)C1=O` gave AmpC no deterg inactive, Sm TGR inh 7.08µM and AmpC detergent inactive.
Screening O=C(COC(=O)CCc1nc2ccccc2s1)Nc1ccc(Cl)cn1 returned AmpC no deterg inactive, Sm TGR inh inactive and AmpC detergent inactive.
CC(=O)c1cccc(N(C(=O)c2ccco2)C(C(=O)NC2CCCC2)c2ccccc2F)c1 (configuration not stated) was read as AmpC no deterg inactive, Sm TGR inh inactive and AmpC detergent inactive.
O=C(CCSCCC(=O)NCc1ccco1)NCc1ccco1 was read as AmpC no deterg inactive, Sm TGR inh inconclusive and AmpC detergent inactive.
`COc1ccc(Cl)cc1C(=O)NCc1ccco1` gave AmpC no deterg inactive, Sm TGR inh 45µM and AmpC detergent inactive.
C=CCN1C(=O)S/C(=C\c2ccc(N3CCOCC3)cc2C)C1=O was read as AmpC no deterg inactive, Sm TGR inh inactive and AmpC detergent inactive.
`CC(=O)Nc1nnc(-c2ccc(Cl)s2)o1` gave AmpC no deterg 1.6µM, Sm TGR inh inactive and AmpC detergent inactive.
Screening OCCCc1nc2n(n1)C(c1cccc(Cl)c1)C=C(c1ccccc1)N2 (configuration not stated) returned Sm TGR inh inactive and AmpC detergent inactive.
`Cc1ccc(C2C=C(c3ccc(F)cc3)Nc3nc(CCCO)nn32)cc1` (configuration not stated) gave Sm TGR inh inconclusive and AmpC detergent inactive.
Screening Cc1ccc(NC(=O)c2ccco2)c(OCc2cc(=O)n3cc(C)sc3n2)c1 returned Sm TGR inh inactive and AmpC detergent inactive.
`C[C@H](CO)N1C[C@H](C)[C@@H](CN(C)C(=O)Nc2ccc3c(c2)OCO3)Oc2ccc(NS(=O)(=O)c3ccc(F)cc3)cc2C1=O` gave AmpC no deterg inactive.
For CCOc1cc(CNc2ccccc2SC)ccc1O the results were AmpC no deterg inactive, Sm TGR inh 8.91µM and AmpC detergent inactive.
Screening CCC(Sc1nncn1C)C(=O)Nc1cc(C)on1 (configuration not stated) returned AmpC no deterg inactive, Sm TGR inh inactive and AmpC detergent inactive.
CC(C)(C)C(=O)NC1CCN(S(=O)(=O)c2ccc(C(F)(F)F)cc2)CC1 was read as AmpC no deterg inactive, Sm TGR inh inactive and AmpC detergent inactive.
For O=C(O)c1ccc(Nc2cc(Cl)c3nonc3c2[N+](=O)[O-])cc1 the results were AmpC no deterg inactive, Sm TGR inh 0.316µM and AmpC detergent inactive.
